# Data published in the supplement of paper PMC8728848.
# The entries come from a sample that favours the strongest signals as a whole.
# Tests used:
# Experiment in all cases: glycan array binding signal (z-score within array); higher = stronger binding
# Details in all cases: glycan notation: IUPAC condensed, linker removed
# [1] = system: Gal(b1-3)[GlcNAc(b1-6)]GalNAc
# Procedure, shortened: (§1)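 Negative Z-scores can be read as non-binding. The Z-score is calculated within each array and then averaged across arrays of one protein sequence at different concentrations or buffers and across linkers. Arrays, 3228 in all, were curated from the Consortium for Functional Glycomics database and kept only where the protein sequence was available.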
# [2] = system: Gal(b1-3)[Neu5Ac(a2-6)]GlcNAc(b1-6)Gal(b1-4)Glc
# Procedure, shortened: as §1
# [3] = system: Gal(b1-4)GlcNAc(b1-2)Man(a1-3)[Gal(b1-4)GlcNAc(b1-2)Man(a1-6)][Gal(b1-4)GlcNAc(b1-4)]Man(b1-4)GlcNAc(b1-4)[Fuc(a1-6)]GlcNAc
# Procedure, shortened: as §1
# [4] = system: Gal(b1-4)GlcNAc(b1-2)Man(a1-3)Man(b1-4)GlcNAc(b1-4)GlcNAc
# Procedure, shortened: as §1
# [5] = system: Gal(b1-3)[Neu5Ac(a2-6)]GlcNAc(b1-4)Gal(b1-4)Glc
# Procedure, shortened: as §1
# Gal(b1-4)Gal = system: Gal(b1-4)Gal
# Procedure, shortened: as §1
# [6] = system: Gal(b1-4)GalNAc(a1-3)[Fuc(a1-2)]Gal(b1-4)GlcNAc
# Procedure, shortened: as §1
# Gal(b1-4)Glc6S = system: Gal(b1-4)Glc6S
# Procedure, shortened: as §1
# [7] = system: Gal(b1-3)[Fuc(a1-4)]GlcNAc
# Procedure, shortened: as §1
# [8] = system: Gal(b1-4)GlcNAc(b1-2)Man(a1-3)[Gal(b1-4)GlcNAc(b1-2)Man(a1-6)]Man(b1-4)GlcNAc(b1-4)[Fuc(a1-6)]GlcNAc
# Procedure, shortened: as §1
# Sequence of PILRb (Mus musculus), Q2YSF2 (Q2YSF2 entry or part of it): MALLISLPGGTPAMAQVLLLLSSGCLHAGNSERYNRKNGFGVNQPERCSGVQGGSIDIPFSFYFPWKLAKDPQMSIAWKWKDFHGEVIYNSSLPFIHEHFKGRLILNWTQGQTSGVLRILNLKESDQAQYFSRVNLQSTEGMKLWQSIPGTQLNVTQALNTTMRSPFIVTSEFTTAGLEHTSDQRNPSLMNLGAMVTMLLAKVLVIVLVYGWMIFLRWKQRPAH
# Sequence of Aggrecan (Rattus norvegicus), NP_071526 (chain, as listed by the source): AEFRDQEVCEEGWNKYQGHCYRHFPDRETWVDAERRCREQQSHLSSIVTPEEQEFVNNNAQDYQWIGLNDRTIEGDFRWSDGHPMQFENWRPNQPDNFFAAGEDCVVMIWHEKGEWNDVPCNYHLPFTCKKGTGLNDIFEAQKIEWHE
# Sequence of 6RG (Lolium perenne) (chain, as listed by the source): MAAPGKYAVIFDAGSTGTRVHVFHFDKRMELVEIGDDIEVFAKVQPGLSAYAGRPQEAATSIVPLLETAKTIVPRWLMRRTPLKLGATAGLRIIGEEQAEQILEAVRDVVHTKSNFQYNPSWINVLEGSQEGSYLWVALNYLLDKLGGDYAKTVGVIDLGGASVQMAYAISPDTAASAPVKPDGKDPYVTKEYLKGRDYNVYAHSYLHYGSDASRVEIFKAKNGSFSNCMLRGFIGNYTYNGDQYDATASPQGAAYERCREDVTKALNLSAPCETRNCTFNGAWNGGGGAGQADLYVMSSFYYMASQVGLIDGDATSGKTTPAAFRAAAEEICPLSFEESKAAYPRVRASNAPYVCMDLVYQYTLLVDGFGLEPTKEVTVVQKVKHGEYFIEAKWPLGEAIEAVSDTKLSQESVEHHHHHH
# Sequence of wLAT-1A (Homo sapiens), Q01650 (Q01650 whole entry): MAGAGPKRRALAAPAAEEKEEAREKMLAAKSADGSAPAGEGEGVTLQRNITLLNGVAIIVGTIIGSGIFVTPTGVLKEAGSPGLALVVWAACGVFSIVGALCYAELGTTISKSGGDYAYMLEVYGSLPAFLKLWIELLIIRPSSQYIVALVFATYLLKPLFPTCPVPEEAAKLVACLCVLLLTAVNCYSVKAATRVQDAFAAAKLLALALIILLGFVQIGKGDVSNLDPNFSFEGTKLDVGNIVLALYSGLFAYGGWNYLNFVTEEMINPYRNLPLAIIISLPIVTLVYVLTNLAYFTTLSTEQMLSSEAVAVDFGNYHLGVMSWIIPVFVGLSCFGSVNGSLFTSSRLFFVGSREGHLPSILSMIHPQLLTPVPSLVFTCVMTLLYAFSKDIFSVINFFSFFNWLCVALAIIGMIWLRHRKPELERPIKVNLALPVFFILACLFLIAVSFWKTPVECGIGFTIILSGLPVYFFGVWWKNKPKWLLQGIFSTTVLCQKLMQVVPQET
# Sequence of Neurocan (Homo sapiens), O14594 (O14594 other isoform, or with tags, fused parts or gaps): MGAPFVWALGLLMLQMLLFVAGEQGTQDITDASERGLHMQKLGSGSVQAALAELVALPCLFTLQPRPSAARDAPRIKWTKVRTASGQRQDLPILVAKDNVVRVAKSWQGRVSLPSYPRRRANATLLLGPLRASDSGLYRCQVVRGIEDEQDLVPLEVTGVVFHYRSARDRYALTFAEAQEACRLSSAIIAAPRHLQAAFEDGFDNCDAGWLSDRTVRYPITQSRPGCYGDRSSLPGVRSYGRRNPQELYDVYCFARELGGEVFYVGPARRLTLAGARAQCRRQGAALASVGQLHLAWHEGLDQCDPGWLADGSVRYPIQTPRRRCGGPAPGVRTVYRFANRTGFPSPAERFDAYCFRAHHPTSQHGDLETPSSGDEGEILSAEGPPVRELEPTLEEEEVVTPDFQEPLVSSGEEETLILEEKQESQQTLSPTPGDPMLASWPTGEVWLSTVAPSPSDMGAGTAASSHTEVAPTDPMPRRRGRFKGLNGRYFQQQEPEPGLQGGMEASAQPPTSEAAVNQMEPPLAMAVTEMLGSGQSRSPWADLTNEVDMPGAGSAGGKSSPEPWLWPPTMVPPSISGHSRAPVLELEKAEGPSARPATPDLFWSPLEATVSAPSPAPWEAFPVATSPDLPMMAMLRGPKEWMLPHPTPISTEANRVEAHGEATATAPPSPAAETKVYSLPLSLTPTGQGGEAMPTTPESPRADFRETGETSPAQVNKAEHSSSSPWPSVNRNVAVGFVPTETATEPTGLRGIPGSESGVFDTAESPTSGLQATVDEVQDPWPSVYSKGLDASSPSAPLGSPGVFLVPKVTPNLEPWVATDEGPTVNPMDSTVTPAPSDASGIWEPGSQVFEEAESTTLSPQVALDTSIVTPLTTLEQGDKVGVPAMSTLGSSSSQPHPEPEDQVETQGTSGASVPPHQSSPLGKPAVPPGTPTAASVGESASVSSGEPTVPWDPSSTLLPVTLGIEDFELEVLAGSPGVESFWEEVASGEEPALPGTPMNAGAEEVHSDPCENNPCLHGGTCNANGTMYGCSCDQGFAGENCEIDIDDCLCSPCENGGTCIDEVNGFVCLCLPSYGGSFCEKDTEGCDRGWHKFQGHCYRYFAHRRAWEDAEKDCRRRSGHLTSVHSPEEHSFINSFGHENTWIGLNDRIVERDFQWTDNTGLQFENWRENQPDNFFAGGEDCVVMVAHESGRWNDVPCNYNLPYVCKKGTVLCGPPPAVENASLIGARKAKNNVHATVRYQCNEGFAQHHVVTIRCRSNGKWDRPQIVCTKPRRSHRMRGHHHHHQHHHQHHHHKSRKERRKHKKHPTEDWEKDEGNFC
# Sequence of 6RG (Lolium perenne), B9U140 (B9U140 entry or part of it): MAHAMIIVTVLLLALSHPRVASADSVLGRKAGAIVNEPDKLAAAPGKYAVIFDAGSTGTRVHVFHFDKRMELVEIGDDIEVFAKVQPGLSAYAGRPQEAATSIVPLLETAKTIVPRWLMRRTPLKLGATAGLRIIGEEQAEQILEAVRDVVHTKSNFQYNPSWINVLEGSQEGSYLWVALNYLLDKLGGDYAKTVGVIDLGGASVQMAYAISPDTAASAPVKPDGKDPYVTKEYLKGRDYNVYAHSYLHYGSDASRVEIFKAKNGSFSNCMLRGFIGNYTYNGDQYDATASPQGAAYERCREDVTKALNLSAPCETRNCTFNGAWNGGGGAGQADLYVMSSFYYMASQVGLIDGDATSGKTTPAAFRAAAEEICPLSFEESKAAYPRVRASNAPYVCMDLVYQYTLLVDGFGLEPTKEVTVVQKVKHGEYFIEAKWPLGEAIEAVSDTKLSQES
# Sequence of Regenerating Gene IV (Homo sapiens), Q9BYZ8 (Q9BYZ8 whole entry, looked up): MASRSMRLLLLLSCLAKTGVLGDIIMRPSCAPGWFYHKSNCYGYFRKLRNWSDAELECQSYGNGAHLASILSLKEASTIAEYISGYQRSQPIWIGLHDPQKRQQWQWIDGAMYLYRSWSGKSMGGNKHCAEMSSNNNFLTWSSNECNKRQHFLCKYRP
# Sequence of CHI3L1 (Homo sapiens), P36222 (P36222 whole entry): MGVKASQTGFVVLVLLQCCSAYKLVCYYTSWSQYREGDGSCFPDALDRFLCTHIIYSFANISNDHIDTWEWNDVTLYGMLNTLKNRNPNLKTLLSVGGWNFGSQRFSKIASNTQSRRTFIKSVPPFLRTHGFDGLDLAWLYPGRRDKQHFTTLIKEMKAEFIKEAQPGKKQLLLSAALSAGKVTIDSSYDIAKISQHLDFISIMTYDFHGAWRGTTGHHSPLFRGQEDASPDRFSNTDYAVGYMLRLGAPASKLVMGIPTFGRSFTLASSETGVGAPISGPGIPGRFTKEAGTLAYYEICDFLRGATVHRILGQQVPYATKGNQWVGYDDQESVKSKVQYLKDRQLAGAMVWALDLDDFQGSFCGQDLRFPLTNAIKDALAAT
# Sequence of Avaren (Actinomycete K97) (chain, as listed by the source): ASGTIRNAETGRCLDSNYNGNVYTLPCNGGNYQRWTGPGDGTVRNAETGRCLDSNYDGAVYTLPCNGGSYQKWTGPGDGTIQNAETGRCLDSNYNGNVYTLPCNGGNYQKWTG
# Sequence of C3b (Homo sapiens), P01024 (P01024 23-667): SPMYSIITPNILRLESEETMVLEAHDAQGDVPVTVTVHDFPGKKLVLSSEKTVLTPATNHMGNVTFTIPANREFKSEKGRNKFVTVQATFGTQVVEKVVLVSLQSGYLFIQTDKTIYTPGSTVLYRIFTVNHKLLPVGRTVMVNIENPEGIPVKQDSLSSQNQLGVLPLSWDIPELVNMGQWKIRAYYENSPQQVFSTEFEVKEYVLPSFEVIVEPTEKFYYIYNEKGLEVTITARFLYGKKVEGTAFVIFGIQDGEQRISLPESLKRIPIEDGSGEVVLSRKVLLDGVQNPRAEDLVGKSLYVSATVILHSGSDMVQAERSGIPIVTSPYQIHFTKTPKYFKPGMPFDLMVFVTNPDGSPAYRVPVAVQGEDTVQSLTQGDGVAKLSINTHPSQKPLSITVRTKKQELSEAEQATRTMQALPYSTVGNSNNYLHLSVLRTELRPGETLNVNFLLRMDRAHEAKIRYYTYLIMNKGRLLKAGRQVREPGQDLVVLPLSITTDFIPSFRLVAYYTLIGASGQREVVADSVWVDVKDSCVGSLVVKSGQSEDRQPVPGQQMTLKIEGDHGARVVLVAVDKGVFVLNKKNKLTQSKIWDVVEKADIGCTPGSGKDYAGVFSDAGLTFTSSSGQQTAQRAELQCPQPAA
substance,measurement,setting,value
6RG (Lolium perenne),glycan array binding signal (z-score),[1],-0.16
same,glycan array binding signal (z-score),[2],4.25
Avaren (Actinomycete K97),glycan array binding signal (z-score),[3],-0.121
"CHI3L1 (Homo sapiens), P36222",glycan array binding signal (z-score),[4],-0.118
"HARE (Homo sapiens), Q8WWQ8",glycan array binding signal (z-score),[1],-0.451
same,glycan array binding signal (z-score),[5],1.92
MpAFP RI GFP (Marinomonas primoryensis),glycan array binding signal (z-score),[1],-0.258
same,glycan array binding signal (z-score),Gal(b1-4)Gal,-0.4
"6RG (Lolium perenne), B9U140",glycan array binding signal (z-score),[2],-0.249
"PILRb (Mus musculus), Q2YSF2",glycan array binding signal (z-score),[6],-0.547
same,glycan array binding signal (z-score),Gal(b1-4)Gal,0.167
same,glycan array binding signal (z-score),Gal(b1-4)Glc6S,1.22
"Aggrecan (Rattus norvegicus), NP_071526",glycan array binding signal (z-score),[7],4.94
same,glycan array binding signal (z-score),[2],-0.144
"wLAT-1A (Homo sapiens), Q01650",glycan array binding signal (z-score),[6],-0.62
"Neurocan (Homo sapiens), O14594",glycan array binding signal (z-score),[4],0.015
"Siglec-8 (Homo sapiens), Q9NYZ4",glycan array binding signal (z-score),[7]; mutation: R125K,-0.408
same,glycan array binding signal (z-score),[4],-0.306
same,glycan array binding signal (z-score),[8],-0.08
same,glycan array binding signal (z-score),[3]; mutation: R125K,-0.535
"C3b (Homo sapiens), P01024",glycan array binding signal (z-score),[7],0.283
"Regenerating Gene IV (Homo sapiens), Q9BYZ8",glycan array binding signal (z-score),Gal(b1-4)Glc6S,2.4
